High-throughput results as filed in PubChem.
USP1-UAF1 inh – USP1/UAF1 (human) deubiquitinase inhibition. O94782. recombinant USP1/UAF1, Ub-Rhodamine cleavage fluorescence. Potency, µM (top dose mostly 57.1 µM), actives largely listed as inhibitors. hit rate 0.23% among 390,000; active = well fitted inhibition curve with a large enough effect; inconclusive = small, poorly fitted or top-dose-only effect; inactive = no such curve, though single readings can be large or run the other way; also: nearly all actives have a fitted effect of over 60% in size
Target sequence (O94782 whole entry, looked up): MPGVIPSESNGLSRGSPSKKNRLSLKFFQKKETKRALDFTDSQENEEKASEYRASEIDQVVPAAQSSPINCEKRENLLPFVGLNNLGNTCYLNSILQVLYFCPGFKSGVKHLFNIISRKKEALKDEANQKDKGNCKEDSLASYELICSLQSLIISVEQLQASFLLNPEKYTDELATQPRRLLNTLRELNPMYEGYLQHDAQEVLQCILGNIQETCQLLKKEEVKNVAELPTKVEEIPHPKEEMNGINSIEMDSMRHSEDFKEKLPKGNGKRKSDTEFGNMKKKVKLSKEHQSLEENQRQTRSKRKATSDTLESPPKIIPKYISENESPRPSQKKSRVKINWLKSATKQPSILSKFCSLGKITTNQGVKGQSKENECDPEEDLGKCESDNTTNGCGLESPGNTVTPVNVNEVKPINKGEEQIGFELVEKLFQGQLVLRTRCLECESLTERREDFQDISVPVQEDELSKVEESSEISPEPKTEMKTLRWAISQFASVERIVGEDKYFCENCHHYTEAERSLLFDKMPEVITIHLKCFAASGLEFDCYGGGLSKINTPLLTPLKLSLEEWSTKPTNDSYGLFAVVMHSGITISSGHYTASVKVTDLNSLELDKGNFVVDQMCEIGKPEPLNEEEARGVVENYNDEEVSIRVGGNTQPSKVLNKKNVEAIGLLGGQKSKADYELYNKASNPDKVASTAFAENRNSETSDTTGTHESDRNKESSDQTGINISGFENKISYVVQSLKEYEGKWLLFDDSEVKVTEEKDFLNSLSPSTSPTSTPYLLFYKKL
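USP1/UAF1 complex at 1 nM was preincubated with compound for 15 min at room temperature, then Ub-Rho substrate (150nM final) was added. Fluorescence (480/540 nm) was read kinetically, 6 reads every 60 seconds.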
FBPA coupling cs – counter-screen for Giardia aldolase inhibitors: coupling enzyme system. hit rate 0.67% among 290,000. AID 2472. coupling enzyme system counterscreen, AmpLite Red fluorescence. activity change, negative = inhibition, % at 58.2 µM, hits read low; in the data active = activity change below about -30%
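Counterscreen of the coupled detection system alone, without aldolase: glyceraldehyde-3-phosphate coupling enzymes plus AmpLite Red readout. Compounds at 57.5 uM final, 10 min RT preincubation, 20 min RT reaction, fluorescence 525/598 nm.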
KCNH2 3.1 block – KCNH2 3.1 (human) potassium channel inhibition; U2OS KCNH2 3.1, thallium flux FluxOr; hits give low values; activity change, % (tested at about 1.8 µM); hit rate 0.95% among 340,000; AID 720553;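 active = maximum activity change below -70%; inconclusive = maximum activity change from -70% to -50%; inactive = maximum activity change above -50%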;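 also: thallium influx rate constant from kinetic fluorescence after stimulation buffer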
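Thallium flux read-out: FluxOr dye with Red40 quencher in HBSS/HEPES, 45 min at RT. Rate constants from kinetic reads were normalized to positive and negative DMSO controls. Cells: U2OS virally expressing the 3.1 isoform.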
hERG WT inh – inhibitors of human wildtype KCNH2 potassium channel. Q12809. U2OS, BacMam KCNH2, thallium flux FluxOr; hits give low values. activity change, % at 1.84 µM. hit rate 0.37% among 340,000;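 active = maximum activity change below -70%; inconclusive = maximum activity change between -70% and -50%; inactive = maximum activity change above -50%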
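U2OS cells transduced with wild-type KCNH2 virus are loaded with FluxOr dye for 45 min, and thallium flux is measured in kinetic reads before and after stimulation buffer. Rate constants are normalized to DMSO controls.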
Giardia kill – Giardia lamblia killing | Giardia lamblia trophozoite viability | activity change, % at 7.66 µM, hits read low | hit rate 0.15% among 340,000; in the data active = activity change below about -80%; inconclusive = between about -30% and that limit;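 also: parasites exposed to compound for two days anaerobically before the ATP read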
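Compounds were tested on trophozoites seeded at 100 cells/well and held 48 hrs at 37 deg C anaerobically. An ATP-based luminescent kit measured the remaining live cells.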
Hits are given with their value; i = inactive; ? = inconclusive; nt = not tested or not shown; ! = not confirmed by another sample. Compounds with a hit are over-represented: about 1.7% of the library has one in this group of screens.

SMILES	USP1-UAF1 inh	FBPA coupling cs	KCNH2 3.1 block	hERG WT inh	Giardia kill
CCOC(=O)N1CCN(C2=C(NS(=O)(=O)c3ccc(C)cc3)C(=O)c3ccccc3C2=O)CC1	22µM	nt	i	i	i
Cc1ccc(NC(=O)CCC(C(=O)O)N2C(=O)c3ccccc3C2=O)cc1 (configuration not stated)	i	i	-141	-187	i
O=C(Cn1cnc2onc(-c3ccc(F)cc3)c2c1=O)N1CCN(c2ccccc2F)CC1	i	nt	nt	nt	nt
CCC(C)NC(=O)CN1C(=O)c2cccc3cccc1c23 (configuration not stated)	i	i	i	i	i
Fc1ccc(C2=CC(c3ccco3)n3ncnc3N2)cc1 (configuration not stated)	?	i	i	i	i
c1ccc(Cn2c(CNc3nc4ccccc4n3CCN3CCOCC3)nc3ccccc32)cc1	i	i	-85	i	i
COc1ccc(-c2cnnc(N/N=C/c3ccc(-c4ccc([N+](=O)[O-])cc4)o3)n2)cc1	i	i	-149	i	i
CC(=O)Nc1ccc(OS(=O)(=O)O)cc1	nt	i	nt	nt	nt
COc1cc(/C=N/n2cnnc2)ccc1OS(=O)(=O)c1ccccc1[N+](=O)[O-]	i	i	i	i	i
Cc1cc(N2CCCC2)ccc1/C=C1/C(=O)N(C)C(=S)N1C	?	i	nt	i	i
CCN(c1ccccc1)c1nnc(NC(=O)Nc2ccc(Br)cc2F)s1	i	nt	nt	nt	nt
O=C(CCNS(=O)(=O)c1ccccc1)OCc1nnc(-c2ccccc2)o1	i	nt	-197.6	-131.4	i
O=C(CCl)Nc1ccccc1C(=O)NCc1ccccc1	i	i	-109	i	i
Oc1ccc(NCc2ccc(OCc3ccccc3)cc2)cc1	3.2µM	i	i	i	i
O=C1CCc2cc(S(=O)(=O)NC(C(=O)N3CCN(c4ccccn4)CC3)c3ccccc3)ccc2N1 (configuration not stated)	i	i	i	-117	i
Cc1cc(C)c2sc(NC(=O)c3ccc([N+](=O)[O-])o3)nc2c1	i	i	i	i	-81
Cc1noc(/C=C/N(C)C)c1S(=O)(=O)N(C)Cc1ccc(F)cc1	i	i	-199	-134	i
N#C/C(=C/C1=C(N2CCOCC2)C(=C/c2ccc(Cl)cc2Cl)/CC1)C(=O)Nc1ccccc1F	i	nt	i	i	i
Cc1ccc(CN2CCN(Cc3c(C)nn(-c4ccc(F)cc4)c3C)CC2CCO)o1 (configuration not stated)	i	i	i	i	i
COc1ncnc2c1ncn2CCCN(C)CCc1ccccn1	i	nt	i	i	nt
c1ccc(Oc2nc(NC3CCCCC3)c3[nH]cnc3n2)cc1	nt	i	nt	nt	nt
COc1ccc(C(=O)NCCCC2CCCC2)cc1OC1CCN(C(C)C)CC1	i	nt	-94	i	nt
O=[N+]([O-])c1ccc(O)c2ncccc12	?	-35.4	i	i	i
O=C(Nc1c(C(=O)N2CCOCC2)oc2ccccc12)c1cccc([N+](=O)[O-])c1	i	nt	i	i	i
CCOC(=O)C1=C(O)c2ccccc2C(=O)/C1=C\c1ccc(CC)cc1	?	-48	i	i	i
SMILES	USP1-UAF1 inh	FBPA coupling cs	KCNH2 3.1 block	hERG WT inh	Giardia kill
Cc1ncc([N+](=O)[O-])n1CCOC(=O)Nc1ccc(Cl)c(Cl)c1	i	i	i	i	-89.7
Cc1ccc(NC(=O)CC(=O)Nc2ccc(C)cc2C)c(C)c1	i	i	i	i	i
COc1ccccc1NC(=O)CSc1nnc2c(n1)[nH]c1ccccc12	i	nt	nt	nt	nt
COCCCNC(=O)CN1C(=O)c2c(c3ccccc3n2C)C1c1ccc(OC)cc1 (configuration not stated)	i	nt	nt	nt	nt
O=[N+]([O-])c1cncn1CCN1CCOCC1	i	nt	nt	i	-90.7
CCN1/C(=N\N)c2cccc3cccc1c23	i	-47	i	i	i
FC(F)Oc1ccc(NC(=S)NCc2nc3ccccc3[nH]2)cc1	?	i	-85.1	i	i
COc1cc(/C=C/C(=O)NCc2cccnc2)cc(OC)c1OC	i	i	i	i	i
Nc1c(C(=O)NCc2ccccc2)sc2nc(N3CCOCC3)c3c(c12)CCCC3	i	i	-71.9	i	i
O=C(Nc1cccc(-c2cccc(Cl)c2)c1)C1CCN(Cc2ccon2)CC1	i	i	i	i	i
COc1ccc(CCNCC(O)COc2ccc(Cl)cc2)cc1OC (configuration not stated)	i	i	?	i	i
Cc1cc(C)c2nc(NC(=O)c3ccc([N+](=O)[O-])o3)sc2c1	i	i	i	i	-90
COc1ccc(C(=O)C2C(=O)C(=O)N(Cc3ccco3)C2c2cccs2)cc1 (configuration not stated)	nt	nt	nt	nt	i
C/C=C/c1ccc(OCC(O)CN(C)Cc2ccc(SC)cc2)c(OC)c1 (configuration not stated)	i	i	-112.3	?	i
CC(=O)Nc1ccc(NS(=O)(=O)c2c(C(=O)N3CCCCCC3)c(C)n(C)c2C)cc1	i	nt	nt	nt	nt
COC(=O)c1sc(NC(=O)COc2cccnc2[N+](=O)[O-])c(C(=O)OC)c1C	i	nt	i	i	-82
COc1cccc(C2CNC3(CCCC(C)C3)c3[nH]c4ccccc4c32)c1OC (configuration not stated)	i	i	i	i	i
COc1cc2c(cc1OC)-c1c(OC)c(OC)cc3ccnc(c13)C2=O	i	-34.5!	i	i	-84.3
Cc1ccc(Cl)cc1NC1=C/C(=N\S(=O)(=O)c2cccs2)c2ccccc2C1=O	3.2µM	-46	i	i	i
COc1ccc(OCc2nnc(SCC(=O)N3CCCc4ccccc43)n2-c2ccc(C)cc2)cc1	i	i	-82.9	i	i
CC[C@H](C)[C@H](NC(=O)[C@H](CCC(=O)O)NC(=O)[C@H](CO)NC(=O)[C@@H](NC(=O)[C@@H](N)CO)C(C)C)C(=O)N[C@@H](CCC(N)=O)C(=O)N[C@@H](CC(C)C)C(=O)N[C@@H](CCSC)C(=O)N[C@@H](Cc1cnc[nH]1)C(=O)N[C@@H](CC(N)=O)C(=O)N[C@@H](CC(C)C)C(=O)NCC(=O)N[C@@H](CCCCN)C(=O)N[C@@H](Cc1cnc[nH]1)C(=O)N[C@@H](CC(C)C)C(=O)N[C@@H](CC(N)=O)C(=O)N[C@@H](CO)C(=O)N[C@@H](CCSC)C(=O)N[C@@H](CCC(=O)O)C(=O)N[C@@H](CCCNC(=N)N)C(=O)N[C@H](C(=O)N[C@@H](CCC(=O)O)C(=O)N[C@@H](Cc1c[nH]c2ccccc12)C(=O)N[C@@H](CC(C)C)C(=O)N[C@@H](CCCNC(=N)N)C(=O)N[C@@H](CCCCN)C(=O)N[C@@H](CCCCN)C(=O)N[C@@H](CC(C)C)C(=O)N[C@@H](CCC(N)=O)C(=O)N[C@@H](CC(=O)O)C(=O)N[C@H](C(=O)N[C@@H](Cc1cnc[nH]1)C(=O)N[C@@H](CC(N)=O)C(=O)N[C@@H](Cc1ccccc1)C(=O)N[C@H](C(=O)N[C@@H](C)C(=O)N[C@@H](CC(C)C)C(=O)NCC(=O)O)C(C)C)C(C)C)C(C)C	nt	i	nt	nt	nt
CCOC(=O)c1c(C)sc(-c2c(-c3ccc(OC)c(F)c3)[nH]c3c2c(=O)[nH]c(=O)n3C)c1O	22µM	nt	nt	nt	nt
COc1cc(OC)c2c(-c3cccc(/C=C/c4ccc(F)cc4)c3)cc(=O)oc2c1	?	i	i	-153	i
COc1ccc(CN2CCNC(=O)C2CC(=O)N2CCCCO2)cc1OC (configuration not stated)	i	-30.1	i	i	?
COc1ccc(C(=O)n2nc(-c3cccnc3)nc2NCc2ccccc2)cc1OC	i	nt	nt	nt	nt
SMILES	USP1-UAF1 inh	FBPA coupling cs	KCNH2 3.1 block	hERG WT inh	Giardia kill
OC(COC(c1ccc(F)cc1)c1ccc(F)cc1)CN1CCCC1 (configuration not stated)	i	i	-83	i	i
CC(=O)Nc1ccc(S(=O)(=O)NCCC(=O)OCc2nnc(-c3ccccc3)o2)cc1	i	nt	i	i	i
O=[N+]([O-])c1ccc(OCCCCN2CCc3ccccc3C2)cc1	i	i	-71.3	i	i
CCCCCCCCCCCCC/C=C/[C@@H](O)[C@H](CO)NC(=O)CCCCC	nt	i	nt	nt	nt
COc1ccccc1NC(=O)COc1cccnc1[N+](=O)[O-]	i	nt	i	i	?
Cc1c(CN(C)C(=O)c2cc(-c3ccccc3)nc3ccc(Br)cc23)cnn1C	i	nt	nt	nt	nt
